Screens (PubChem)
Pf growth 48h: inhibits P. falciparum growth in the first generation, 48 h; Potency, µM (doses to about 28.7 µM), inactives show top-dose activity change, negative = inhibition, actives largely listed as inhibitors; 310,000 tested, 5.9% active; P. falciparum luciferase growth in erythrocytes, 48 h; also: potency is read from the fitted curve at half-maximal effect; % is scaled to controls: 0 for no effect and ±100 for the full control effect
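Luciferase-expressing parasites in RBCs, 2% Hct / 0.1% parasitemia final; RPMI 1640 + 0.5% Albumax; 37 C, 5% CO2, one generation; luminescence read-out, lower signal = inhibition.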
LASV entry inh: blocks Lassa virus binding to or entry into cells; Potency, µM (highest dose often 37.9 µM), for inactives: at the highest dose activity change, negative = inhibition, most hits filed as inhibitors; Lassa virus pseudotype entry inhibition, cell reporter; 300,000 tested, 1.2% active; AID 540256; calls by dose curve; tested in HEK293 cells; also: potency is read from the fitted curve at half-maximal effect; % is scaled to controls: 0 for no effect and ±100 for the full control effect; nearly all actives have a fitted effect of over 50% in size
Pf growth 96h: P. falciparum growth inhibition at 96 hour, primary screen for plastid delayed-death inhibitors. 320,000 tested, 6.9% active. Potency, µM (doses to about 28.7 µM), without a hit: at the top dose activity change, negative = inhibition, actives largely listed as inhibitors. P. falciparum luciferase reporter growth, 96 h; also: potency is read from the fitted curve at half-maximal effect; % is scaled to controls: 0 for no effect and ±100 for the full control effect
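96 h incubation, 37 C, 5% CO2, of luciferase-reporter P. falciparum-infected RBCs (2% hematocrit, 0.05% parasitemia final) with test compounds; endpoint luminescence.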
Cycloheximide cs: counter-screen hit for Shiga toxin inhibitors, cycloheximide | 300,000 tested, 12% active | AID 2314 | cell reporter, cycloheximide protein synthesis inhibition counterscreen | max response, %; in the data active = max response mostly above about 13%, no sharp cut-off; inactive = mostly below about 14%; also: read at 38.3 µM for the half of the compounds with a filed dose; 0% is about no effect
Shiga inhibitor: Shiga toxin inhibition; Vero cells, Shiga toxin protein synthesis inhibition reporter; inhibition, % at 38.7 µM; 290,000 tested, 9.2% active; AID 2315; in the data active = inhibition mostly above about 28%, no sharp cut-off; inactive = mostly below about 43%; also: 0% is about no effect
MARV entry inh: blocks Marburg virus binding to or entry into cells; Marburg virus pseudotyped entry inhibition, cell reporter; Potency, µM (titrated, usually from 37.8 µM), inactives show top-dose activity change, negative = inhibition, hits mostly inhibitors; 300,000 tested, 1.8% active; AID 540276; calls by dose curve; tested in HEK293 cells; also: potency is read from the fitted curve at half-maximal effect; % is scaled to controls: 0 for no effect and ±100 for the full control effect
* marks the source's active call; other numbers are inactive results; ! = a repeat was not active; [ ] = remark or other dose. Rows were chosen to be rich in hits. Some 19% of all compounds tested hit in one or more screens of this group. Unless noted, calls follow the shape of the dose curve; as a rule, active = well fitted inhibition curve with a large enough effect; inconclusive = small, poorly fitted or top-dose-only effect, or another doubt; inactive = no such curve, though single readings can be large or run the other way.

`Cn1c(=O)c2c(nc(CN3CCN(C(=O)c4ccco4)CC3)n2Cc2ccccc2F)n(C)c1=O` gave Pf growth 96h 1.47µM*, Cycloheximide cs -7.9, Shiga inhibitor -17.4 and MARV entry inh -5.9%.
Screening Cc1noc(C)c1COC(=O)C1CCN(S(=O)(=O)c2ccc(F)cc2)CC1 returned Pf growth 48h inconclusive, LASV entry inh 9.2%, Pf growth 96h inconclusive and MARV entry inh 20.4%.
For CCCCn1c(N)c(N(CC(C)C)C(=O)c2ccc(N(C)S(=O)(=O)c3ccc(C)cc3)cc2)c(=O)[nH]c1=O the results were Pf growth 48h inconclusive, LASV entry inh 0.5%, Pf growth 96h inconclusive and MARV entry inh 7.8%.
CC(C)C(NS(=O)(=O)c1ccccc1)C(=O)OCc1cc([N+](=O)[O-])cc2c1OCOC2 (centres undefined) was read as Pf growth 48h 13.8%, LASV entry inh 1.0%, Pf growth 96h 0.0%, Cycloheximide cs -2.8, Shiga inhibitor 4.8 and MARV entry inh -0.4%.
Screening NS(=O)(=O)c1ccc(N/N=C/C=C/c2ccccc2[N+](=O)[O-])cc1 returned Pf growth 48h 59.5%, LASV entry inh inconclusive, Pf growth 96h 59.1%, Cycloheximide cs 36.7*, Shiga inhibitor 79.9* and MARV entry inh -7.1%.
CC[N+](C)(CC)CCOC(=O)C(O)(c1ccccc1)C1CCCCC1 (centres undefined) was read as Pf growth 48h 11.7µM*!, LASV entry inh 1.9%, Pf growth 96h 13.1µM*!, Cycloheximide cs -2.2, Shiga inhibitor -10.4 and MARV entry inh 22.0%.
COC(=O)c1nc2n(n1)C(c1cccc(Cl)c1)C1=C(CCCC1=O)N2 (centres undefined) was read as Pf growth 96h -10.6%, Cycloheximide cs -7.4 and Shiga inhibitor -32.2.
Nc1ccc(C(=O)NCCCSc2ccccc2)cc1[N+](=O)[O-] was read as Pf growth 48h -4.5%, LASV entry inh -22.7%[46.1 µM], Pf growth 96h inconclusive, Cycloheximide cs 1.6, Shiga inhibitor -8.5 and MARV entry inh 2.0%[46.1 µM].
Screening Cc1ccc(-c2nc(CS(=O)(=O)CC(=O)NCCc3ccccc3)c(C)o2)cc1 returned LASV entry inh 14.2%[46.1 µM] and MARV entry inh 0.8%[46.1 µM].
CC(=O)Nc1cc2c(cc1Cl)-c1ccc(F)cc1C2O (centres undefined) was read as LASV entry inh 19.4%[46.1 µM] and MARV entry inh inconclusive.
O=C(CN1CCN(c2ncc(C(F)(F)F)cc2Cl)CC1)N1CCN(c2ncc(C(F)(F)F)cc2Cl)CC1 was read as LASV entry inh -29.2%, Pf growth 96h 11.7µM*, Cycloheximide cs 0.9, Shiga inhibitor -12.0 and MARV entry inh inconclusive.
Screening CCCCN(CC)CCCNC(=O)CC1Nc2ccccc2NC1=O (centres undefined) returned Pf growth 48h 0.0%, LASV entry inh -0.5%, Pf growth 96h 5.7%, Cycloheximide cs -5.0, Shiga inhibitor -12.7 and MARV entry inh -1.7%.
Screening CC1CCCN(c2c(S(=O)(=O)c3ccccc3)cnc3ccc(Cl)cc23)C1 (centres undefined) returned MARV entry inh -8.7%[46.1 µM].
Screening Cc1ccc(C(=O)Nc2ncc(Cc3ccc(F)cc3)s2)o1 returned Pf growth 48h 16.7%, LASV entry inh inconclusive, Pf growth 96h inconclusive, Cycloheximide cs 41.4*, Shiga inhibitor 156.4* and MARV entry inh inconclusive.
`Cc1ccc(-n2nc(C)cc2NC(=O)COc2cc(C)cc3oc(=O)c4c(c23)CCC4)cc1` gave Pf growth 48h inconclusive, LASV entry inh -17.4%, Pf growth 96h 9.28µM*, Cycloheximide cs 13.6, Shiga inhibitor -12.9 and MARV entry inh inconclusive.
COc1cccc(NC(=O)CSc2nc3ccccc3c(=O)n2C)c1 was read as Pf growth 48h 11.7µM*, Pf growth 96h inconclusive, Cycloheximide cs -3.8 and Shiga inhibitor -10.2.
`CCCCCCSc1ccc(-c2nc3ccc(C)cn3c2NCc2ccccc2)cc1OC` gave Pf growth 48h 5.22µM* and Pf growth 96h 4.65µM*.
